# TRPM1 prom inh: inhibitors of MITF-dependent TRPM1 promoter reporter, primary screen, cell-based, SK-MEL-5, single point, luciferase. 0.83% of 330,000 active. AID 488899, 2010. inhibition, % at 12.5 µM. SK-MEL-5 TRPM1 promoter luciferase, 24 h;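 active means mean inhibition across replicates of 60% or more, whatever share of single replicates reaches that level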
# KKLEB tox: cytotoxicity in KKLEB CF airway cells, primary screen, cytotoxicity control for CF NF-kB inhibitor project, cell-based, uHTS, fluorescence assay plates | KKLEB CF airway cells viability, ATPlite luminescence, overnight; active compounds read low; cells stimulated with P. aeruginosa culture filtrate | activity change (cytotoxicity), % at 5 µM | 0.36% of 360,000 active;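 active means corrected activity change at or below -50% at 5 µM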
# HIF-2a inh: HIF-2a reporter inhibitors, primary screen, luminescence, 786-0 RCC cells | inhibition, % at 18.8 µM | 0.72% of 360,000 active | 786-0 RCC cells HIF-2a reporter, luciferase luminescence, overnight | AID 624352, 2012;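 active means inhibition of the luminescence signal of 40% or more relative to plate controls, in a single-dose primary screen at 18.75 µM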
# Peg3 prom inh: Peg3 promoter-driven luciferase inhibitors, primary screen, cell-based, HeLa, luciferase luminescence; HeLa PEG-Prom luciferase reporter, overnight; inhibition, % at 20 µM; 1.7% of 360,000 active; AID 588405, 2011;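 active means inhibition of at least 50% at 20 µM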
# CF NFkB inh: inhibitors of PAF-induced NF-kB signaling, primary screen, cell-based, GFP fluorescence, uHTS. KKLEB NF-kB-GFP reporter, GFP fluorescence overnight. AID 588850, 2011. inhibition, % at 5 µM. 0.86% of 360,000 active;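 active means at least 50% inhibition at 5 µM, scaled per plate between neutral and stimulator controls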;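 further: PAF is a Pseudomonas aeruginosa culture filtrate used as stimulus; plate controls were PAF-stimulated DMSO wells for no effect and unstimulated DMSO wells for full effect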
# Shn3 3UTR inh: reduction of Shn3 3'UTR firefly luciferase signal, primary screen, Schnurri-3 inhibitor project, cell-based, Clone20 osteoblasts, set 2. Clone20 osteoblast Shn3 3'UTR firefly luciferase, 24 h. inhibition, % at 12.5 µM. 0.52% of 360,000 active. AID 588674, 2011;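 active means mean inhibition of at least 75% with every replicate also reaching 75%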;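 further: 0% = median of neutral control wells and 100% = pilot-screen positive control compound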
# * marks the source's active call; other numbers are inactive results; · = no result shown. Most compounds without a hit are left out; they make up all but 2.8% or so of the library.
SMILES,TRPM1 prom inh,KKLEB tox,HIF-2a inh,Peg3 prom inh,CF NFkB inh,Shn3 3UTR inh
O=C(Cn1c2ccccc2c(=O)c2ccccc21)N/N=C/c1cc([N+](=O)[O-])ccc1N1CCCCCC1,-13,-24,14,12,17,7
CC1(C)CC[C@]2(C(=O)O[C@@H]3O[C@H](CO)[C@@H](O)[C@H](O)[C@H]3O)CC[C@]3(C)C(=CCC4[C@@]5(C)CC[C@H](O[C@@H]6O[C@H](C(=O)O)[C@@H](O[C@H]7OC[C@@H](O)[C@@H](O)[C@@H]7O)[C@H](O)[C@H]6O)C(C)(C)C5CC[C@]43C)[C@@H]2C1 (stereo partly drawn),-10,13,9,-2,2,18
O=[N+]([O-])c1ccccc1N=Nc1c(O)[nH]c2ccc(F)cc12,-30,0,-119,-219,-17,85*
CCS(=O)(=O)CCSc1nc2ccccc2s1,-18,-4,-9,3,-7,-24
CCCCNc1nc(N)nc(-c2cc(Cl)ccc2O)n1,-19,-27,-184,33,82*,-80
Nc1nc(N)c2cc(S(=O)(=O)c3ccc4ccccc4c3)ccc2n1,·,-24,25,14,31,85*
O=C(/C=C/c1ccco1)Nc1ccccn1,-8,-16,-109,-105,29,-64
CCCc1cc(C(=O)N/N=C/c2cccn2C)cs1,-68,-13,-214,-203,12,-7
CCOc1ccccc1-n1c(CN2CCN(C(=O)c3ccco3)CC2)nc2ccccc2c1=O,80*,-9,32,104*,27,2
S=C(NCc1ccc2[nH]c3c(c2c1)CCCC3)Nc1ccccc1,0,-8,-120,12,-2,2
COC(=O)C1=C(C)N(Cc2ccco2)C(=O)/C1=C\c1ccc([N+](=O)[O-])cc1,9,-6,22,94*,-23,8
Cc1ccc(N=Nc2ccc(O)c3ncccc23)cc1,87*,-9,7,28,16,91*
O=C(c1cnc(N2CCN(c3ncccn3)CC2)c2ccccc12)N1CCN(c2ccccn2)CC1,9,-3,22,28,8,33
O=C(NCc1cc(Cl)cc(Cl)c1)c1ccc2nc([C@@H]3O[C@H](CO)[C@@H](O)[C@H]3O)[nH]c2c1,·,-2,-3,-9,-9,-5
O=C(Nc1c(C(=O)O)[nH]c2ccc(F)cc12)c1cccc(C(F)(F)F)c1,7,16,9,4,-4,-2
Cc1ccc(S(=O)(=O)N2CCCC2)cc1C(=O)NCCN1CCOCC1,-3,16,9,4,-21,-1
Cc1coc2c1C(=O)C(=O)c1c-2ccc2c1CCCC2(C)C,93*,-16,-45,69*,70*,-11
CN1CCc2cc3c(c4c2[C@H]1[C@H](O)c1ccccc1-4)OCO3,5,8,32,66*,-349,-45
COc1ccccc1N1CCN(c2ncc(C(=O)N3CCN(c4cccc(Cl)c4)CC3)c3ccccc23)CC1,41,-14,9,31,2,93*
N#C/C(=C\C=C\c1ccccc1)C(=O)NCc1ccco1,2,-2,-2,53*,-18,-1
O=C(CCN1C(=O)C2C3C=CC(C4CC34)C2C1=O)Nc1ccc(Cl)cc1O (stereo not drawn),5,8,9,9,-18,-3
N#C/C(=N\Nc1ccccc1)C(N)=S,13,-5,-7,6,18,·
COc1ccnc(Oc2ccccc2)c1C(=O)N/C=N/OCc1ccc(F)cc1Cl,-5,-26,-12,57*,40,19
O=c1cc(C(F)(F)F)[nH]c2ccc(OC(F)(F)F)cc12,·,-4,-15,38,26,6
CCN1CCN(Cc2ccc(NC(=O)c3cc(NC(=O)c4cnn(-c5ccccc5)c4N)cc(OC)c3)cc2C(F)(F)F)CC1,79*,-8,-18,-34,45,15
CCOc1cc(N2CCOCC2)c(OCC)cc1NC(=O)c1ccc(OCc2c(C)noc2C)c(OC)c1,-6,15,7,50*,-18,23
C[C@]12CC[C@@H]3c4cc(O)c(O)cc4CC[C@H]3[C@@H]1CC[C@@H]2O,-4,16,5,5,55*,23
O=C(Nc1ccc(-c2nc3ccccc3s2)cc1)C1=COCCO1,43,-53*,16,19,-14,70
CC1CCc2nc(N)c(C#N)c(-c3ccncc3)c2C1 (stereo not drawn),2,-10,20,17,-9,7

# Compound activity: PubChem BioAssay, several laboratories
